Reference: ChEMBL document CHEMBL3988442, “University of Dundee, Small-Polar-MMV Screening Library” (2021)

Target: AMP-activated protein kinase, AMPK (Homo sapiens) (UniProt P54646+O43741+P54619+Q9UGJ0+Q9Y478+Q13131+Q9UGI9)
Assay: AMP-dependent Kinase enzyme assay. An in vitro enzyme assay that detects ADP turnover that is directly proportional to AMPK activity. This uses naive AMPK that is activated during the assay with MK-8722
Format: functional
Design: scale not given: direction of the effect not stated beside the values
Conditions: 30 µM

Point of comparison: `CCOCCN1CCN(c2ncccc2C#N)CC1CC` (centres undefined), Percent Effect 4.43%. Against it:
- Cn1nccc1CN1CCOC(c2cccc(Nc3ccccn3)n2)C1 (centres undefined) — higher, 5.54%
- NC(=O)NC(CC(=O)N1CCc2sccc2C1)c1ccccc1F (centres undefined) — lower, 3.63%
- CCN(CC)c1ncccc1CNCc1ccc(-c2ccn[nH]2)s1 — lower, 1.23%
- COCCC(=O)N1CCCC(CCC(=O)Nc2ccc(Cl)cc2)C1 (centres undefined) — higher, 5.38%
- O=C(CCC1CCCC1)N1C[C@H]2CC[C@@H]1CN(Cc1ccncc1)C2 — higher, 6.08%
- CC(C)(C)c1ncc2c(n1)CN(c1cc(NCCO)nc(N)n1)C2 — lower, -194%
- CSCCC(NC(N)=O)C(=O)Nc1ccc(-n2cccn2)nc1 (centres undefined) — lower, -9.12%
- CC(C)c1nc(C2CCCN2CCc2ccccn2)no1 (centres undefined) — higher, 20.7%
- Cc1c(C(=O)N2CCCN(S(C)(=O)=O)CC2)cnn1C — higher, 10.1%
- COc1nccc(N2CC[C@@H](N3CCCCCC3)[C@H](O)C2)c1C#N — lower, -1.86%
- CCCNC(=O)c1[nH]nc(C2CC2)c1Br — lower, 2.02%
- O=C(CC1COCCN1)N1CCCN(C2Cc3ccccc3C2)CC1 (centres undefined) — lower, -11.6%
- CSCC(C)(O)CNS(=O)(=O)c1cccc(C)c1 (centres undefined) — lower, -0.713%
- COc1cc(F)ccc1NC(=O)NC(C)C(=O)NC(C)(C)C (centres undefined) — lower, -11.6%
- CSCC(=O)N1CCN(CC(O)C(C)(C)C)CC1 (centres undefined) — lower, -3.62%
- CN1CCN(C(=O)CCn2ncc3ccccc32)CC(C(N)=O)C1 (centres undefined) — higher, 7.38%
- Cc1ccc2[nH]c(CN(C)Cc3ccccc3C(=O)O)nc2c1 — higher, 4.71%
- CN1CCCN(c2ccc(F)cc2CNC(=O)c2ccsc2)CC1 — higher, 5.4%
- NC(=O)[C@@H]1Cc2ccccc2CN1CCC(=O)N1CCOCC1 — lower, -7.78%
- O=C(CN1CC(c2nc(-c3ccco3)no2)C1)NCCc1ccccc1 — lower, -5%
- NC(=O)CN1C[C@@H](c2ccccc2F)[C@@]2(CCCCC(=O)N2)C1 — higher, 15.1%
- Cc1noc(C2CCCN(Cn3cc(Cl)cn3)C2)n1 (centres undefined) — higher, 10.4%
- Cc1noc(C)c1-c1n[nH]c2c1CN(S(=O)(=O)c1cccnc1)CC2 — lower, 1.02%
- C[S+]([O-])c1cccc(NC(=O)N[C@H](CCO)c2ccccc2)c1 (some centres undefined) — lower, -2.38%
- CC(C)(C)C(=O)N1CCCC1c1cc(CO)[nH]n1 (centres undefined) — higher, 14.4%
- COc1ccc(C)nc1NC(=O)CCc1c(C)nn(C)c1C — lower, -7.06%
- O=C(NCC1CCS(=O)(=O)C1)N(Cc1ccco1)C1CC1 (centres undefined) — lower, -4.86%
- CN(CCCC1CCCO1)C(=O)c1cccc(C#N)c1 (centres undefined) — higher, 10.9%
- Cc1cc(C2CCCN(CCC(=O)N3CCc4ccccc43)C2)n[nH]1 (centres undefined) — lower, -4.69%
- CN1C[C@H](c2ccccc2)[C@H]2CN(C(=O)Cc3cccc(O)c3)CC[C@H]21 — higher, 15.8%
- O=C(Nc1ccc(-c2csnn2)cc1)NC(CCO)C1CC1 (centres undefined) — higher, 12.3%
- Cc1cc(NC(=O)N2CCC[C@@H]2CO)nn1-c1cccc(Cl)c1 — lower, -3.24%
- c1cc(CN2CCC[C@@H](Cn3nnc(-c4cnccn4)n3)C2)ccn1 — higher, 6.31%
- Cc1cc(C)c(C(=O)N(C)CCN(C)C(=O)OC(C)(C)C)[nH]1 — lower, -0.277%
- Cc1noc(C)c1C(=O)N[C@@H]1CCC[C@@H](Oc2ccccc2)[C@@H]1O — higher, 19.1%
- CN1CCCC(c2nccnc2-c2cccc(C(F)(F)F)c2)C1 (centres undefined) — higher, 26.4%
- CN(Cc1n[nH]c2c1CCCCC2)C(=O)c1cc(-c2cccn2C)n[nH]1 — higher, 12.8%
- c1nc(N2CCOCC2)sc1-c1cncn1CCCN1CCCCC1 — lower, -0.295%
